Assay outcomes (PubChem)
Only some compounds are listed: those with a hit (about 1.9% of all), similar ones and a draw of the others.
Furin inhibitor = human furin inhibitors, primary screen, biochemical, fluorescence intensity; inhibition, % at 20 µM or 30 µM; purified furin, fluorogenic substrate cleavage; 0.061% of 220,000 active; P09958; in the data active means inhibition above about 25%
Efa HMGR inh = inhibitors of E. faecalis class II HMGR, primary screen, biochemical, Enterococcus faecalis | HMG-CoA reductase (Enterococcus faecalis, mvaE) | purified E. faecalis HMGR, NADPH absorbance 340 nm kinetic | inhibition, % at 10 µM | 0.41% of 190,000 active;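 active means inhibition above a set limit, the median over all tested compounds plus 3 SD, cut at about 9.5% in these data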;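 further: enzyme runs in reverse so mevalonate oxidation gives rising NADPH absorbance; 0% = complete reaction with DMSO and 100% = background rate lacking mevalonate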
EP2 modulator = EP2 receptor modulators, cAMP readout, primary screen, cell-based, HTRF cAMP, PGE2 stimulation; induction, % at 25 µM; AID 940, 2007; 0.83% of 260,000 active; Prostaglandin E2 receptor EP2 subtype (Homo sapiens), P43116; EP2-expressing cells, cAMP HTRF FRET, PGE2 co-stimulation;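 active means compounds whose cAMP rise, as percent of the full-agonist control response, exceeds 60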;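 further: rat C6 glioma line stably carrying human EP2 under a CMV promoter; the protocol text gives 20 µM as final concentration; 100% = response of wells given 1 µM PGE2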
Target sequence (P43116 whole entry, looked up): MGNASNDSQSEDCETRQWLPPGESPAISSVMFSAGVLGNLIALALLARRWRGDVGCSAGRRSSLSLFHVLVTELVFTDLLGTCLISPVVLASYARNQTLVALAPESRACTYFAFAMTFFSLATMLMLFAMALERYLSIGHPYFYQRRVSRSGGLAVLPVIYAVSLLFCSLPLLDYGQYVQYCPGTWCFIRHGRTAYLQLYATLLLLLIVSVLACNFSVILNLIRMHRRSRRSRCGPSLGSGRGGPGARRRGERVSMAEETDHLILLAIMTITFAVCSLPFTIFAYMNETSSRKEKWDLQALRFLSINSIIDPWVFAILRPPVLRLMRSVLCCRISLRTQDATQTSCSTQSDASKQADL
m-calpain inh = inhibitors of pig calpain II, primary screen, biochemical, fluorogenic peptide substrate, 1536-well; AID 1236, 2008; 0.37% of 220,000 active; purified calpain II, 30 min; inhibition, % at 16 µM;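 active means inhibition above about 50%, limit read from the data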
EP2 antag = human EP2 receptor antagonists, primary screen, TR-FRET cAMP, C6 glioma cells | inhibition, % at 25 µM | C6 glioma cells expressing human EP2; cells stimulated with saturating PGE2 | 0.52% of 260,000 active;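 active means percent inhibition above 40 after rounding to a whole number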;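 further: rat C6 glioma host cells with rolipram phosphodiesterase inhibitor present; the protocol text gives 20 µM as final concentration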
EP2 confirm = cAMP induction in EP2, EP4, beta2-AR and parental cells, confirmation, counter-screen for EP2 modulator project, cell-based, five parallel assays, C6 glioma, HEK293. shares compounds with EP2 modulator. cAMP HTRF induction; plus low (about EC15) PGE2 agonist. calls only at 20 µM (by protocol). 47% of 1,300 active. AID 1080, 2008;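 active means cAMP induction above 50% in the main assay while under 30% in all four parallel counter assays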;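 further: rat C6 glioma cells stably expressing human EP2 receptor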
* hit, by the source's call; i = inactive; . = no result given; + = active, no number.

SMILES	Furin inhibitor	Efa HMGR inh	EP2 modulator	m-calpain inh	EP2 antag	EP2 confirm
COc1cccc2[nH]c3c(N4CC(C)CC(C)C4)ncnc3c12 (stereo not drawn)	-3	-5	90*	-41	.	+
N/C(=N\NC(=O)c1cccs1)c1cc2cc(Cl)ccc2oc1=O	-27	.	-15	-9	5	.
CS(=O)(=O)N1CCc2cc(C(=O)OCC(=O)c3ccc(Cl)cc3)ccc21	.	.	4	.	13	.
O=C(CSc1nc2ccccc2o1)Nc1ccccc1N1CCCCCC1	-5	1	71*	3	0	+
COc1ccc(Cn2nnnc2CN(Cc2cccnc2)Cc2cc3ccc(C)cc3[nH]c2=O)cc1	.	.	-13	.	8	.
C[C@H](CCC(=O)O)[C@@H]1CC[C@@H]2[C@H]3CC[C@@H]4C[C@H](O)CC[C@@]4(C)[C@@H]3CC[C@]21C	.	.	51	.	35	i
O=C1CCc2cc(S(=O)(=O)N3CCCC(CN4CCOCC4)C3)ccc2N1 (stereo not drawn)	.	.	-19	.	6	.
CCOP(=O)(OCC)c1nc(/C=C/c2ccccc2)oc1NCc1ccccc1	-196	1	51	i	3	i
COc1cc(NC(=S)NC(=O)c2cc(C)cc(C)c2)ccc1NC(=O)c1cccs1	-17	-4	68*	4	13	i
S=c1[nH]nc(-c2ccc(Br)o2)n1Cc1ccccc1	-12	-10	62*	-15	8	i
COc1ccccc1CCCNC(=O)c1cc(-c2c(C)nn(C)c2C)n[nH]1	.	.	-86	.	5	.
CCCC(=O)NC(=S)Nc1ccc(S(=O)(=O)Nc2ccc(OCC)cc2)cc1	-26	-2	-3	25	6	.
Cc1sc(NC(=O)c2ccccc2F)c(CN2CCCCC2C)c1C (stereo not drawn)	-31	0	79*	5	10	+
CCOC(=O)c1c(-c2ccc(C)cc2)csc1NC(=O)CCN1CCOCC1	-13	-6	90*	-9	5	+
O=c1[nH]c(N/N=C/c2ccccc2)nc2ccccc12	-21	-4	69*	-12	6	+
Cc1ccccc1S(=O)(=O)Nc1nc2ccccc2nc1N1CCOCC1	-12	-2	-20	2	40*	.
CC1Oc2ccccc2N(CC(=O)NCc2ccco2)C1=O (stereo not drawn)	.	.	-17	.	4	.
Cc1ccc(-c2cc3ccccc3nc2N2CCOCC2)cc1	-18	9	73*	-44	6	i
COCCNC(=O)Cn1nc(C)n2c(cc3occc32)c1=O	.	.	17	.	6	.
Cc1ccc(N(CCc2ccccn2)N=O)cc1	.	.	-28	.	18	.
CCC(=O)CCC(=O)c1ccc2ccccc2c1	-11	-6	-22	-42	9	.
Nc1c(C(=O)NCc2ccco2)c2nc3ccccc3nc2n1CCc1ccccc1	-7	-2	68*	i	10	i
CCCCc1ccc(-n2c(Cc3cccs3)n[nH]c2=S)cc1	-12	-7	71*	13	9	+
COc1ccc(NC(=O)N(Cc2ccco2)Cc2cc3cc(OC)c(OC)cc3[nH]c2=O)cc1	.	.	-16	.	7	.
CCC(=O)N(Cc1cc2cccc(C)c2n2nnnc12)C1CCCC1	.	.	-4	.	8	.
SMILES	Furin inhibitor	Efa HMGR inh	EP2 modulator	m-calpain inh	EP2 antag	EP2 confirm
O=C1OC(c2ccccc2)=C/C1=C/N1CCCCC1	3	3	-2	20	21	.
O=C(Nc1ccccc1N1CCCCC1)c1cnccn1	-22	1	66*	23	5	+
CC1=CC(C)(C)N(C(=O)CSc2nnc(C)s2)c2ccc(C)cc21	9	-8	33	33	8	.
COC(=O)CSc1nc2ccc(NC(=O)CSc3nnnn3Cc3ccccc3)cc2s1	-4	2	-43	-95	48*	.
COc1cc(-c2nc(-c3cccc(C(F)(F)F)c3)no2)cc(OC)c1OC	16	-1	72*	-119	7	+
CC12CCCC(O)(C1)C1CC(C)(C)C1CC2 (stereo not drawn)	.	.	51	.	10	i
C(=C\c1ccccc1)/CNCC1CCCO1 (stereo not drawn)	-11	11*	29	-17	3	.
CC(C)(C)NC(=O)C(c1cccs1)N(C(=O)Cn1nnc2ccccc21)c1ccc(F)cc1 (stereo not drawn)	.	.	0	.	19	.
CCc1ccccc1NC(=O)Cn1cnc2sc(C)c(C)c2c1=O	.	.	5	.	17	.
Cc1ccn2cc(C(=O)NCCN3CCOCC3)nc2c1	.	.	7	.	4	.
Cc1cc(C)c2c(c1)c(C)cc1nnc(SCC(=O)Nc3nnc(C)s3)n12	.	.	6	.	10	.
COc1ccc(C(=O)CSc2nnc(-c3ccoc3C)n2Cc2ccco2)cc1	.	.	12	.	10	.
COc1ccccc1C(=O)NC(=S)Nc1cc(C(=O)O)ccc1C	-18	-1	72*	-31	12	+
CCN(CCO)c1ncnc2c1sc1nc(C(C)C)c3c(c12)CC(C)(C)OC3	-12	-6	79*	-120	15	i
Cc1nc(SCc2ccccc2)nc2c1CCCC2	.	.	54	.	13	.
CN1CCCN(C(=O)Cc2c(Cl)cccc2Cl)c2nc3ccccc3nc21	-10	-4	70*	-51	9	+
N#CC1=C(N)S[C@H](C(=O)C23CC4CC(CC(C4)C2)C3)[C@H]1c1ccncc1	-14	1	66*	1	11	i
COC(=O)c1cc(-c2ccc3c(c2)OCO3)nc2ccccc12	-14	3	68*	-11	16	i
CC1=CC(C)(C)N2C(=O)C3(SCC(=O)N3c3ccc(F)cc3)c3cc(C)cc1c32 (stereo not drawn)	-7	-2	76*	21	3	+
O=C(Nc1ccccc1Oc1ccccc1)c1ccccc1F	1	3	68*	3	5	i
O=C(O)CSc1ccc(-c2nc3ccccc3[nH]2)cn1	.	.	-32	.	8	.
CN(C)c1nc(N2CCOCC2)nc(N(c2ccccc2)c2ccccc2)n1	-19	-1	66*	14	9	i
